# Measured values reported in PubChem BioAssay (NCI).
# Compounds without any hit were thinned out: in the full panel of roughly 83,000, 20% have a hit.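 Plates (96-well) were seeded with cells, treated with compound at one concentration, and incubated for 48 hours before percent growth was determined.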 A number with no mark means an inactive call. Activity calls are given as the source filed them. The calls were made as follows: active = growth percent below 10; inactive = the rest.
# System: A498 renal
# Assay: NCI-60 one-dose screen, 48 h (100 = growth as untreated, 0 = no growth, -100 = all killed)
# Conditions: 10 µM unless noted
row,SMILES,growth
1,CCOC(=O)c1cnc2ccccc2c1Cl,56.6%
2,CCCc1cc(NC)nc(S(=O)(=O)CC)n1,113%
3,COc1ccc(/C=C2\C(=O)N=C3N2NC(c2cc(Br)ccc2O)C=C(C)N3c2ccccc2)cc1 (centres undefined),94.1%
4,O=S(=O)(NCCNc1nccc(-c2c(-c3cccc(F)c3)nc3occn23)n1)c1ccc(Br)cc1,81.3%
5,CCn1cc(C(=O)N/N=C/c2cccs2)c(=O)c2cc(F)c(N3CCNC(C)C3)c(F)c21 (centres undefined),104%
6,Cn1c(=O)c2[nH]c(N/N=C/c3ccccc3Br)nc2n(C)c1=O,92.9%
7,CCCCCCNC(=O)Oc1ccc(/C(=C(/C)Cc2ccc(OC)cc2)c2ccc(OCCCN(C)C)cc2)cc1,97.3%
8,O=C(OCc1ccc2cccc(O)c2n1)N1CCN(C(=O)c2cc3cc(F)ccc3[nH]2)CC1,17.5%
9,CC(=O)[C@@H]1CCC=C2CC[C@]3(C)[C@@H](CC[C@@H]4[C@@]5(C)CCCNC(C)(C)[C@@H]5CC[C@]43C)[C@H]21,69.8%
10,O=c1oc2ccc([N+](=O)[O-])cc2cc1Br,99.7%
11,S=C(Nc1ccc(-c2nc(N3CCOCC3)c3cccn3n2)cc1)Nc1cccnc1,-13.3% (active)
12,O=C1/C(=C/c2ccc(-c3ccc(Br)cc3)o2)SC(=S)N1CCc1ccc(O)cc1,64.7%
13,CCOC(=O)CSc1ncnc2c1c(-c1ccccc1)c(-c1ccccc1)n2-c1ccc(C)cc1,75.2%
14,CCNc1cc(-c2cccc(OC(F)(F)F)c2)nc2ccc(N3CCCC3)cc12,58.9%
